TDP1 block – blocks human tyrosyl-DNA phosphodiesterase 1 | 0.28% of 350,000 active | Q9NUW8 | recombinant TDP1, AlphaScreen DNA substrate cleavage | AID 485290 | Potency, µM (highest dose often 130 µM), for inactives: top-dose activity change, negative = inhibition, usual class: inhibitors; also: potency is read from the fitted curve at half-maximal effect; nearly all actives have a fitted effect of over 40% in size
Target sequence (Q9NUW8 whole entry, looked up): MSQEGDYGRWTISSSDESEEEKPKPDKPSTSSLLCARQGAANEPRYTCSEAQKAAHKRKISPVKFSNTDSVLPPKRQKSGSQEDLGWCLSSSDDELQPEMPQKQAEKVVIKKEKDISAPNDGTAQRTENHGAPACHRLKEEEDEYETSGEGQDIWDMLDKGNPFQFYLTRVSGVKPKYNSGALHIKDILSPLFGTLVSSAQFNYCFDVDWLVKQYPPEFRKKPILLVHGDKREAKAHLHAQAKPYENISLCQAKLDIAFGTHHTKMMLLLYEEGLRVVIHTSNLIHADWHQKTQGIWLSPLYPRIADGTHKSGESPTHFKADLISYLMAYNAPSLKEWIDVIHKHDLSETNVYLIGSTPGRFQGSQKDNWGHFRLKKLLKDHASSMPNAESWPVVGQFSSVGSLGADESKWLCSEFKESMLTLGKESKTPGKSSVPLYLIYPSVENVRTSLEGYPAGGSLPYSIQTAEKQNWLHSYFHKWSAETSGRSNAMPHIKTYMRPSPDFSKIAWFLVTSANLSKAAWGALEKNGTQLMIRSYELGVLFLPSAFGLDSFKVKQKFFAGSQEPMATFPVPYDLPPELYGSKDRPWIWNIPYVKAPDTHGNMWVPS
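Signal: AlphaScreen proximity between streptavidin donor and anti-FITC acceptor beads on intact substrate. Reaction: Tdp1 1 nM, substrate 15 nM final, 5 min RT after 15 min compound preincubation.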
TDP1 cell CPT – growth inhibition of DT40 Tdp1-/-;hTDP1 cells with camptothecin (screen for TDP1 inhibitors); chicken DT40 Tdp1-/-;hTDP1 cells + 20 nM CPT, ATP luminescence, 48 h; Potency, µM (series often up to 46.2 µM), for inactives: at the top dose activity change, negative = growth inhibition, actives largely listed as inhibitors; 12% of 420,000 active; AID 686979; also: potency is read from the fitted curve at half-maximal effect; nearly all actives have a fitted effect of over 55% in size
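Cell growth measured by CellTiter-Glo luminescence after a minimum 48 h, 37 C compound exposure with 20 nM CPT in Tdp1-knockout DT40 cells stably expressing hTDP1, seeded 400/well; qHTS titration format.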
DT40 TDP1 no CPT – qHTS for Inhibitors of human tyrosyl-DNA phosphodiesterase 1 (TDP1): qHTS in cells in absence of CPT; 15% of 420,000 active; DT40 Tdp1-/- hTDP1 cells, no CPT, ATP luminescence, 48 h; Potency, µM (highest dose often 46.2 µM), for inactives: top-dose activity change, negative = growth inhibition, actives largely listed as inhibitors; also: potency is read from the fitted curve at half-maximal effect; nearly all actives have a fitted effect of over 55% in size
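Seeded 400 DT40-hTDP1 cells/well (vehicle DMSO, no 20 nM CPT); pinned compounds; ≥48 hr at 37 °C; CellTiter-Glo luminescence as viability measure.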
IL-1B inflam inh – inhibitors of inflammasome signaling (IL-1 beta secretion) | 4.7% of 360,000 active | activity change, % at 57.5 µM | AID 743279 | THP-1 LPS/ATP IL-1B secretion, AlphaLISA, 16 h; active compounds read low; in the data active = activity change below about -50%; inconclusive = mostly about -30% to -49%
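Secreted IL-1B measured by AlphaLISA bead assay after 16 h compound exposure of THP-1 cells; compounds (final up to 57.5 uM) added 1 h before LPS (250 ng/mL) and ATP (1.25 mM) stimulation; lower signal means less secretion.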
ELG1 repair inh – ELG1-dependent DNA repair inhibition. Potency, µM (doses to about 46.1 µM), without a hit: at the top dose activity change, negative = inhibition, most hits filed as inhibitors. 2.3% of 330,000 active. HEK293T ELG1-luciferase reporter, luminescence, 16 h; DNA damage induced by 5-fluorouridine; also: potency is read from the fitted curve at half-maximal effect; nearly all actives have a fitted effect of over 55% in size
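Reporter activity after DNA damage by 5-fluorouridine is monitored. Compound-treated cells incubate 16 hr at 37 °C, then ONE-Glo is added for 30 min before luminescence reading.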
Giardia killer – Giardia lamblia killing; 0.15% of 340,000 active; AID 540267; Giardia lamblia trophozoite viability; activity change, % at 7.66 µM, hits read low; in the data active = activity change below about -80%; inconclusive = between about -30% and that limit;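 also: parasites exposed to compound for two days anaerobically before the ATP read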
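Trophozoite viability was measured as ATP-dependent luminescence, read 15-30 min after reagent addition. Before that, parasites at 100 cells/well were exposed to compounds for 48 h, anaerobically, at 37 deg C.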
Numbers without * were called inactive; u = inconclusive; x = no result given; [ ] = dose if it differs, or a comment. The list is not random: actives were taken first. Their share in the collection is about 19%. Unless noted, calls follow the shape of the dose curve; as a rule, active = well fitted curve in the direction sought with a large enough effect; inconclusive = small, poorly fitted or top-dose-only effect, or another doubt; inactive = no such curve, though single readings can be large; an effect the other way counts as inactive or inconclusive. % is scaled to controls: 0 for no effect and ±100 for the full control effect.

SMILES | TDP1 block | TDP1 cell CPT | DT40 TDP1 no CPT | IL-1B inflam inh | ELG1 repair inh | Giardia killer
CN1C(=O)[C@H]2[C@@H](c3ccc(C(F)(F)F)cc3)N[C@]3(CCCN(Cc4ccc(Cl)cc4)C3=O)[C@H]2C1=O | x | 0.8% | 16.4µM* | 11.4 | x | x
CCOc1ccc(S(=O)(=O)c2c(C(=O)c3ccccc3)cnc3cc4c(cc23)OCCO4)cc1 | 5.5% | u | 10.3µM* | -25.6 | 3.1% | -12.8
Cc1ccc(S(=O)(=O)n2nccc2-c2c(-c3ccccc3)noc2C)cc1 | 5.7% | u | 18.4µM* | x | u | -2.5
Nc1cc(N)nc(SCC(=O)Nc2ccc3c(c2)OCO3)n1 | x | 2.0% | -1.8% | -1.5 | -26.8% | -9.5
Oc1ccccc1-c1ccn[nH]1 | -0.4% | -19.8% | -16.9% | -3.2 | u | -9.1
COc1ccc(S(=O)(=O)N2CCCC2CNC(=O)C(=O)NCCc2ccccc2)cc1 (centres undefined) | -3.5% | 7.31µM* | 7.31µM* | 24.9 | u | 6.7
O=C(/C=C/[C@H]1O[C@@H](n2cnc3c(NC(=O)c4ccccc4)ncnc32)[C@H](O)[C@@H]1O)NCc1ccco1 | x | -2.5% | -6.2% | -20.7 | x | x
COC(=O)CNC(=O)Cc1c(C)n(C(=O)c2ccc(Cl)cc2)c2ccc(OC)cc12 | 4.1% | -24.7% | 0.7% | 23.5 | -16.1% | 19.6
COc1cc2c(cc1OC)CN(C(=O)c1ccc(S(=O)(=O)N(C)c3ccccc3)cc1)CC2 | 6.0% | u | 14.6µM* | 2.3 | u | 16.4
COc1ccc(-c2cc(=O)oc3c(C)c(OCC(=O)NCCCn4ccnc4)ccc23)cc1 | x | u | u | -26.6 | u | 6.4
CN(CC(=O)Nc1ccccc1Br)C(=O)CNC(=O)c1ccco1 | -7.7%[0.505 µM] | -2.6% | -0.5% | 16.8 | 9.5% | 18.4
COc1cccc(OC)c1C(=O)Nc1ccc2c(c1)N(C(C)=O)CCC2 | 6.2% | -2.3% | -4.0% | x | x | x
CCn1nc(C(=O)Nc2ccc(Cl)c(S(=O)(=O)N3CCOCC3)c2)c2ccccc2c1=O | 0.9% | u | 16.4µM* | 16.2 | u | -22.4
O=S(=O)(c1ccc2ccccc2c1)N1CCCCCC1 | 2.8% | 4.0% | -20.8% | -1.9 | u | -5.2
CC(C)[C@@H](CC(=O)N[C@@H]1CCCC[C@H]1C(=O)N[C@H](CC(=O)N[C@@H](CCC(=O)O)CC(=O)O)Cc1ccccc1)NC(=O)C[C@H](Cc1ccccc1)NC(=O)[C@@H]1CNCC[C@H]1N | 4.4% | x | x | x | x | x
COc1ccc(NC(=O)COc2ccc(/C=N/O)cc2OC)cc1 | 4.6% | u | 11.6µM* | -15.9 | u | 2.4
Cc1oc(-c2ccccc2Cl)nc1CS(=O)(=O)CC(=O)N1CCOCC1 | x | 9.7% | -13.8% | 13.0 | -1.0% | 7.4
CC(=O)N1CC(=O)N=C1SCC(=O)Nc1nc(C)c(-c2ccccc2)s1 | 7.5% | 2.91µM* | 3.26µM* | -76.7* | u | -15.7
COc1ccc(-c2nc(CNS(=O)(=O)c3ccc(C)cc3)cs2)cc1 | 2.5% | u | u | x | x | x
CCCN1C(=O)/C(=C/c2c(NCCCOCC)nc3c(C)cccn3c2=O)SC1=S | 6.0% | u | u | 19.6 | -3.0% | 18.5
CCN1CCN(Cc2ccc(NC(=O)c3cc(NC(=O)N4CCNC4=O)cc(OC)c3)cc2C(F)(F)F)CC1 | 7.1% | 16.4µM* | 20.6µM* | 50.1 | u | -12.5
CCOC(=O)c1nc(Nc2ccc(C)cc2)c2ccccc2n1 | 3.8% | 20.6µM* | 13µM* | u | u | 3.1
COC(=O)CSc1cc(C(=O)c2nccn2C)c2ccccc2n1 | 1.0% | -17.1% | -21.3% | 0.0 | -1.5% | u
COc1ccccc1Cc1c(-c2ccco2)nc2ccc(C)cn12 | x | 8.2µM* | 8.2µM* | u | x | x
O=C(Nc1ccc(Br)cc1F)c1cc(S(=O)(=O)NC2CCCCC2)ccc1F | 9.3% | 23.1µM* | 20.6µM* | x | x | x
SMILES | TDP1 block | TDP1 cell CPT | DT40 TDP1 no CPT | IL-1B inflam inh | ELG1 repair inh | Giardia killer
O=C(Cn1[nH]c(=O)c2ccccc2c1=O)N1CC=C(c2ccccc2)CC1 | 4.2% | 11.2µM* | 15.8µM* | -12.2 | u | 25.4
COc1cc(-c2nc(-c3cccc(C(F)(F)F)c3)no2)cc(OC)c1OC | 5.2% | u | u | 1.3 | 23.1µM* | -3.1
COc1ccc(S(=O)(=O)N2CCCC2CNC(=O)C(=O)NCc2ccc(C)cc2)cc1 (centres undefined) | 0.0% | u | 16.4µM* | -7.1 | -17.5% | 5.4
O=C(Nc1c(C(=O)Nc2cccc(F)c2)oc2ccccc12)c1cc2ccccc2o1 | 1.3% | 18.4µM* | 14.6µM* | x | x | x
O=C(NCc1cccc(Br)c1)c1ccc(NC(=O)N2CCCCc3ccccc32)cc1 | -0.6% | -25.5% | u | x | x | x
COc1cccc(CNC(=O)Nc2cccs2)c1 | 9.6% | 7.31µM* | u | -1.5 | u | 0.0
Cc1ccc(C)c(NC(=O)CSc2nncn2C)c1 | x | -2.1% | -5.1% | 36.6 | -2.7% | -7.2
O=C(NN1C(=O)c2ccccc2NC1c1ccccn1)c1ccccc1 (centres undefined) | -1.1% | 16.4µM* | u | 10.6 | 12.0% | 4.4
COc1ccc(-c2nc3ccc(C)cn3c2Cc2ccccc2)cc1OC | x | 18.4µM* | 23.1µM* | u | x | x
Cc1c(C#N)c(NC(=O)CCl)n(Cc2ccc(F)cc2)c1C | 8.1% | 5.17µM* | 5.8µM* | -76.5* | u | -9.3
O=C(CSc1ncccc1-c1nc2ccccc2[nH]1)N1CCN(c2ccccc2F)CC1 | -5.3% | 16.4µM* | u | -22.8 | u | 8.3
O=C1C=C(c2cccs2)C[C@H](c2ccccc2)[C@H]1n1nnc([N+](=O)[O-])n1 | 1.4% | 2.59µM* | 2.91µM* | -57.4* | -29.7% | -21.4
CCOC(=O)[C@H]1[C@H]2COc3ccc(Cl)cc3[C@@H]2N2C(=O)c3ccccc3NC(=O)[C@@]12C | 2.6% | u | u | -15.2 | 26.0% | 10.8
CCn1nc(C(=O)Nc2cccc(S(=O)(=O)N3CCCC3)c2)c2ccccc2c1=O | -0.2% | u | u | -15.0 | u | 13.0
Cc1ccc([C@H]2N[C@]3(CCCN(Cc4ccc(C(F)(F)F)cc4)C3=O)[C@H]3C(=O)N(C)C(=O)[C@@H]23)cc1 | x | 20.6µM* | 13µM* | 9.3 | x | x
CC(C)(C)OC(=O)NCCCC[C@@H](C(=O)NCCCCCCCCCCC(=O)N1CCN(C(=O)OC(C)(C)C)CC1)n1cc(CCCC(=O)O)nn1 | 6.8% | u | u | 6.7 | -0.8% | 25.9
Cc1cccc(CNc2cc(-c3cccc(C#N)c3)ncn2)c1 | -3.6% | 20.6µM* | 4.61µM* | x | x | x
Cc1nc2c(c(SCC(=O)Nc3ccccc3C(F)(F)F)n1)CCC2 | -4.7% | u | 20.6µM* | x | x | x
O=C(CN1CCN(S(=O)(=O)N2CCCCC2)CC1)Nc1cc(Cl)cc(Cl)c1 | -5.6% | -25.3% | u | -65.4* | u | -2.2
COc1ccc(C2/C=C\CN(C(=O)Nc3ccccc3)CC(=O)N2Cc2ccc(F)cc2)cc1 (centres undefined) | 2.4% | u | u | 2.3 | 14.1% | -18.9
